# This is one part of a sample in which hits are shown more often than they occur.
# HT1080-NT tox = qHTS for induction of synthetic lethality in tumor cells producing 2HG: qHTS for the HT-1080-NT fibrosarcoma cell line | 1.6% of 360,000 active | HT-1080-NT fibrosarcoma viability, CellTiter-Glo ATP luminescence, 48 h | Potency, µM (titrated, usually from 46.1 µM), actives largely listed as cytotoxic;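 further: NT is the 2HG producing partner of a matched IDH1 knockdown line; nearly all actives have a fitted effect of over 55% in size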
#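 Read-out is CellTiter-Glo luminescence after 10 minutes at room temperature, following 48 hours' compound treatment of HT-1080-NT cells (750 cells/well, RPMI, 5% FBS, 37 degrees C).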
# ALOX12 inh = Primary qHTS assay for inhibitors of human arachidonate 12S-lipoxygenase (ALOX12): Round 2. AID 1671190, 2021. 1.1% of 580,000 active. purified 12hLO, xylenol orange hydroperoxide absorbance. Potency, µM (top dose mostly 108 µM), actives largely listed as inhibitors
# Target sequence (P18054 whole entry, looked up): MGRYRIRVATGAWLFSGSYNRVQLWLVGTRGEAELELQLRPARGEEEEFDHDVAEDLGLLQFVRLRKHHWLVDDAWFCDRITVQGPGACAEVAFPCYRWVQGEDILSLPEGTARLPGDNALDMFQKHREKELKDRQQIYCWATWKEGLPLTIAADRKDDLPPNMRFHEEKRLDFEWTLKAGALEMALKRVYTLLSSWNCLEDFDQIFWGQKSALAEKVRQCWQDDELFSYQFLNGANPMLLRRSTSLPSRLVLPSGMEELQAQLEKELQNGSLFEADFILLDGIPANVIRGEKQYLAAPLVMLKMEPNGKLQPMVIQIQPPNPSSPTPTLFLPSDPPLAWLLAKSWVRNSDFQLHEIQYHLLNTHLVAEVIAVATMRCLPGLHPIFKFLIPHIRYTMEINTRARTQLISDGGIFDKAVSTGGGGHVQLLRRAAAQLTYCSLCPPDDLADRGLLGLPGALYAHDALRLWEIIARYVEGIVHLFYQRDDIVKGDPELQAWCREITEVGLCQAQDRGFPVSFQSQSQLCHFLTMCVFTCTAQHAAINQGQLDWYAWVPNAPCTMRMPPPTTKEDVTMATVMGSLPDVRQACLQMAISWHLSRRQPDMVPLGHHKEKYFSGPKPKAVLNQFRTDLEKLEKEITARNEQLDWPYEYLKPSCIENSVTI
#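 Purified human 12hLO at 150 nM in 25 mM Hepes, 0.01% Triton X-100, pH 7.0, preincubated 15 min at room temperature with compound. Reaction started with 40 uM arachidonic acid, 30 min at room temperature. Hydroperoxide measured by Fe-xylenol orange, 573/405 nm absorbance ratio.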
# DT40 TDP1 CPT = qHTS for Inhibitors of human tyrosyl-DNA phosphodiesterase 1 (TDP1): qHTS in cells in presence of CPT; chicken DT40 Tdp1-/-;hTDP1 cells + 20 nM CPT, ATP luminescence, 48 h; Potency, µM (top dose mostly 46.2 µM), hits mostly inhibitors; 12% of 420,000 active; AID 686979, 2013; further: nearly all actives have a fitted effect of over 55% in size
#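 Chicken DT40 Tdp1-/- cells stably complemented with human TDP1 were seeded at 400 cells/well in medium containing 20 nM camptothecin, exposed to pin-transferred compounds, and grown at 37 °C for at least 48 hr. Viability was read as ATP luminescence.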
# IL1B secr inh = qHTS for Inhibitors of Inflammasome Signaling: IL-1-beta AlphaLISA Primary Screen. THP-1 LPS/ATP IL-1B secretion, AlphaLISA, 16 h; active compounds read low. activity change, % at 57.5 µM. 4.7% of 360,000 active. AID 743279, 2014; in the data active means activity change below about -50%; inconclusive means mostly about -30% to -49%
#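 Secreted IL-1B measured by AlphaLISA bead assay after 16 h compound exposure of THP-1 cells; compounds (final up to 57.5 uM) added 1 h before LPS (250 ng/mL) and ATP (1.25 mM) stimulation; lower signal means less secretion.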
# DT40 TDP1 no CPT = qHTS for Inhibitors of human tyrosyl-DNA phosphodiesterase 1 (TDP1): qHTS in cells in absence of CPT. DT40 Tdp1-/- hTDP1 cells, no CPT, ATP luminescence, 48 h. Potency, µM (highest dose often 46.2 µM), usual class: inhibitors. 15% of 420,000 active; further: nearly all actives have a fitted effect of over 55% in size
#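 No-CPT arm: Tdp1-/-;hTDP1 DT40 cells (400/well) plus compounds, incubated ≥48 hr at 37 °C. Readout CellTiter-Glo luminescence.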
# HT1080 IDH1KD tx = qHTS for induction of synthetic lethality in tumor cells producing 2HG: qHTS for the HT-1080-IDH1KD cell line. Potency, µM (doses to about 46.1 µM), hits mostly cytotoxic. HT-1080 IDH1 knockdown viability, ATP luminescence, 48 h. 2% of 360,000 active. AID 686971, 2013
#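 IDH1KD HT-1080 cells, 750/well, RPMI + 5% FBS; compound pinned after 2 h settling; 48 h, 37 °C; CellTiter-Glo luminescence; % activity normalised to DMSO and no-cell wells; curves fitted, classed by r2 and efficacy.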
# Hits are given with their value; - = inactive; ? = inconclusive; . = not tested or not shown; [ ] = remark or other dose. Unless noted, the call rests on the fitted dose curve; in most records, active means well fitted curve in the direction sought with a large enough effect; inconclusive means small, poorly fitted or top-dose-only effect, or another doubt; inactive means no such curve, though single readings can be large; an effect the other way counts as inactive or inconclusive.
SMILES,HT1080-NT tox,ALOX12 inh,DT40 TDP1 CPT,IL1B secr inh,DT40 TDP1 no CPT,HT1080 IDH1KD tx
Cc1nc(-c2ccccc2)sc1C(=O)/C=C/c1ccc(Cl)cc1,-,-,14.6µM,-85.5,23.1µM,-
Oc1cc(-c2nc3ccccc3s2)cc2c1OCCN(Cc1cccn1-c1ncccn1)C2,.,-,-[9.04 µM],.,16.4µM,.
O=C(NC1CCCCC1)c1ccc2ccccc2c1O,-,-,?,-61,15µM,-
Cc1cccc(CNc2cc(-c3ccoc3)ncn2)c1,.,18µM,?,.,?,.
O=C(COC(=O)c1nc(-c2ccccc2)n(-c2ccccc2)n1)Nc1cccc(Cl)c1,.,-,.,.,.,.
CC(C)c1nnc(NC(=O)C(Oc2ccccc2)c2ccccc2)s1 (stereo not drawn),.,-,.,.,.,.
CCOCCn1c(=NC(=O)c2ccc(S(=O)(=O)N3CCOCC3)cc2)sc2cc(S(N)(=O)=O)ccc21,-,-,?,-,?,-
O=C(NCCCO)c1nc(-c2cccc3[nH]ccc23)no1,.,-,.,.,.,.
COc1ccc(C2c3ccc(O)cc3Oc3ncn4nc(-c5ccccc5Cl)nc4c32)cc1OC (stereo not drawn),.,-,.,.,.,.
CC(/C=C/c1ccc(O)cc1)=N/O,-,-,15µM,-,21µM,-
O=C(C1CCCN(c2ncnc3c2nc2n3CCCCC2)C1)N1CCN(c2ccccc2F)CC1 (stereo not drawn),-,-,?,-,9.2µM,-
c1ccc(N2CCN(Cc3ccnc4ccccc34)CC2)cc1,-,-,25.9µM,-,20.6µM,?
Cc1ccc(C)c(Sc2ccc(NC(=O)C3CCC(C(C)(C)C)CC3)cc2)c1 (stereo not drawn),.,-,.,.,.,.
CSc1nnc(-c2sc3cc(C(F)(F)F)cnc3c2-c2cccnc2)n1C,-,-,?,-,16.4µM,-
COc1cccc(NC(=O)N2CCN3C(=O)N(Cc4ccc(C)cc4)C[C@H]3C2)c1,.,-,.,.,.,.
O=C(Nc1cnc2ccccc2c1)c1ccncc1,-,-,?,-,?,-
O=C(Nc1ccc(Cl)cc1)N1CCC(c2nn(-c3ccc(Cl)cc3)c(=O)[nH]2)CC1,.,13µM,.,.,.,.
CN1CC(=O)N(C2CCCNC2)Cc2c1ncnc2N1CCN(CC2CCCCC2)CC1 (stereo not drawn),.,-[6.33 µM],.,.,.,.
Cc1cnc(NC(=O)CCCc2nc3ccccc3s2)s1,?,?,15µM,-,23µM,?
COc1ccc(NC(=O)c2nn(C)cc2[N+](=O)[O-])cc1,-,-,-,-,-,-
COc1ccc(NC(=O)CCc2nc(-c3ccccc3F)no2)cc1,-,-,?,-,2.6µM,-
COc1cc(Br)cc(CN2CCN(C=O)CC2)c1O,-,?,26µM,-,?,-
C[C@H](CO)N1C[C@H](C)[C@@H](CN(C)Cc2ccccc2)Oc2c(NC(=O)Cc3ccccc3)cccc2C1=O,?,-,14.6µM,-,10.3µM,?
COC(=O)CN1CCN(CCC(C)C)CC1,.,-,.,.,.,.
O=C1CC2(CCCCC2)C(=O)N1Cc1ncc(-c2ccccc2)o1,.,-,.,.,.,.
SMILES,HT1080-NT tox,ALOX12 inh,DT40 TDP1 CPT,IL1B secr inh,DT40 TDP1 no CPT,HT1080 IDH1KD tx
CC(C)C[C@H]1CNC(=O)C(=O)N1C[C@@H]1CCCN1C[C@H](CC(C)C)N1C[C@H](Cc2ccc(O)cc2)N(CCc2ccccc2)C(=O)C1=O,-,-,-,-,-,-
Cc1cc(C)c(NC(=O)CCCN2C(=O)COc3ccc(C)cc32)c(C)c1,.,-,?,.,16µM,.
Cc1nnnn1CCCN1CCc2onc(-c3ccc(C(F)(F)F)cc3)c2C1,.,-,.,.,.,.
CN(C)c1ccc(C(=O)Nc2sc(Nc3ccccc3)nc2C(N)=O)cc1,.,?,?,.,7.3µM,.
COc1ccc(-c2sc3ccc(N4CCOCC4)cc3c2-c2ccc(O)cc2)cc1,-,-,?,-,?,-
COc1ccc(-c2nn(-c3ccccc3)cc2/C=C/C(=O)O)cc1[N+](=O)[O-],-,-,?,-,23.1µM,18.4µM
CCc1ccc(C(=O)Nc2nc3ccccc3[nH]2)cc1,?,-,18µM,-,12µM,?
COc1ccc(-n2c(COc3ccc(Cl)cc3Cl)n[nH]c2=S)cc1,-,?,?,-,?,-
O=C(Nc1ccc2oc(-c3ccccc3)nc2c1)c1ccc(F)cc1,.,-,.,.,.,.
COC(=O)/C=C1\OCc2cc(OC)c(OCc3ccccc3)cc21,-,-,?,-,21µM,-
COC(=O)c1ccc(OCc2ccc(C#N)cc2F)c(OC)c1,.,-,.,.,.,.
Cc1cnc(NC(=O)C(C)N2CCN(C)CC2)s1 (stereo not drawn),-,2.5µM,-,-,-,-
COc1ccccc1NC(=O)C1=C(C)Nc2c(C(=O)Nc3ccccc3)cnn2C1c1ccccc1F (stereo not drawn),.,-,.,.,.,.
CCOC(=O)Cc1ccc(NC(=O)Nc2nnc(N3CCCC3)s2)cc1,.,-,.,.,.,.
COc1ccc(NC(=O)c2cc(-c3ccc(F)cc3C)n[nH]2)cc1OC,-,-,-,?,?,-
C=CCNC(=O)/C(C#N)=C/c1c(N2CCN(c3ccccc3)CC2)nc2c(C)cccn2c1=O,-,-,-,-,?,-
O=C1COc2ccc(-c3ccoc3)nc2CN1Cc1ccc(C(F)(F)F)cc1,.,40µM,.,.,.,.
Cc1ccccc1C(=O)N1CCN(c2ccc(NC(=O)c3ccc4c(c3)OCCO4)cc2)CC1,?,-,?,?,23µM,-
Cc1ccc(-n2ncc3c(NCCCc4ccccc4)ncnc32)cc1C,.,-,?,.,?,.
CCOC(=O)CSc1nc2ccccc2c(=O)n1CC1CCCC1,-,-,10µM,-,15µM,-
COc1ccc(CC(=O)NC(C)c2nnc(SCc3ccc(Cl)cc3Cl)n2C)cc1 (stereo not drawn),.,-,.,.,.,.

# Screening results as filed in PubChem.
